Reference: PubChem BioAssay AID1851 (National Center for Advancing Translational Sciences (NCATS), 2009)
Several values for one entry are separate records, joined by “and”; a condition that tells them apart may be missing. Equal values may be shown once. Among all 16,000 compounds or so, about 5,800 (36%) were called active. Inconclusive results (about 23%) are left out. The list shows a part of the results. Unmarked numbers belong to inactive results. The call rests on the fitted dose curve; in most records, active means well fitted curve in the direction sought with a large enough effect; inconclusive means small, poorly fitted or top-dose-only effect, or effect the other way; inactive means no such curve, though single readings can be large or run the other way.

The compounds below were run against Cytochrome P450 2C19 (Homo sapiens) (UniProt P33261) (assay: Cytochrome panel assay with activity outcomes). Conditions: recombinant CYP, pro-luciferin dealkylation, luminescence, p450-cyp2c19; series mostly up to 57.1 µM; activity, negative = inhibition: at the top concentration.
Chain of Cytochrome P450 2C19 (Homo sapiens) (P33261 whole entry, looked up): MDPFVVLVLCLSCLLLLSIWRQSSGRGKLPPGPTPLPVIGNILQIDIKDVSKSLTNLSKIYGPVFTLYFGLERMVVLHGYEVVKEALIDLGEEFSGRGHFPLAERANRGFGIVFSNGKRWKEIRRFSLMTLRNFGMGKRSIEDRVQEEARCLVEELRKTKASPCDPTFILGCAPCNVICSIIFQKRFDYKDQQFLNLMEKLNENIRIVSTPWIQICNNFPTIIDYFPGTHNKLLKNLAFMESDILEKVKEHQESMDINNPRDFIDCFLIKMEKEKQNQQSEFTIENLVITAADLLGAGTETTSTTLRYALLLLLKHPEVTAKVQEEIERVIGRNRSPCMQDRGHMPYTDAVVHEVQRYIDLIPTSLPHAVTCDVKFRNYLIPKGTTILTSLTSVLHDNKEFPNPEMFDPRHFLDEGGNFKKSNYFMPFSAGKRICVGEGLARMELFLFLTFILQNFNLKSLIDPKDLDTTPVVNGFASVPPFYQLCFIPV
On the % scale 0 is the no-effect control and ±100 the full control effect.

Row | Compound | activity, negative = inhibition | AC50
1 | C/C(=N\N1CCN(C2c3ccccc3-c3ccccc32)CC1)c1ccncc1 | – | 3.16 µM (active)
2 | CS(=O)(=O)N1CCC2(CCCN(c3ncccn3)C2)CC1 | -32% | –
3 | Cc1ccc(-c2nn(-c3ccccc3)cc2/C=N/NS(=O)(=O)c2ccccc2)cc1 | – | 8.91 µM (active)
4 | CC(=O)N1CCC2(CCN(Cc3nccs3)CC2)CC1 | -44.8% | –
5 | C[C@H](C(=O)c1ccccc1)[C@@H](c1ccccc1)N1CCOCC1 | – | 1.58 µM (active)
6 | CCOC(=O)N1CCN(C(=O)CNCc2cccs2)CC1 | -4.3% | –
7 | CCNc1ncc2nc(-c3ccc(Cl)cc3)c(=O)n(Cc3cccc(OC)c3)c2n1 | 11.2% | –
8 | Cc1cccc(NC(=O)CC2Nc3cccc4cccc(c34)NC2=O)c1 (stereo unspecified) | – | 2.24 µM (active)
9 | CCCCN(C)S(=O)(=O)c1ccc(C(=O)Nc2nnc(CSC)o2)cc1 | -9.3% | –
10 | NC(=O)CSc1nc2sc(-c3ccccc3)cc2c(=O)n1N | – | 15.8 µM (active)
11 | C/C(=N\N1CCN(C2c3ccccc3-c3ccccc32)CC1)c1cccnc1 | – | 4.47 µM (active)
12 | CCC(=O)NNc1cc(=O)c2c(=O)n(C)c(=O)n(C)c2[nH]1 | – | inactive
13 | CN[C@@H]1[C@H](O[C@H]2[C@@H](O[C@@H]3[C@@H](O)[C@@H](O)[C@@H](N=C(N)N)[C@@H](O)[C@@H]3N=C(N)N)O[C@@H](C)[C@]2(O)CO)O[C@H](CO)[C@@H](O)[C@@H]1O | 18.4% [at 25.6 µM] | –
14 | CC(C)=CCC/C(C)=C/CC/C(C)=C/CSc1ccccc1C(=O)O | -8.59% | –
15 | CCCCOC(=O)C1=C(C)Nc2ncnn2C1c1cc(OC)ccc1OC (stereo unspecified) | – | 20 µM (active)
16 | CCc1ccc(OCC(=O)Nc2ccc(-c3nc4ccccc4o3)c(O)c2)cc1 | -6.32% | –
17 | Cc1ccc(OCC(=O)NC2=NCCS2)cc1 | – | 17.8 µM (active)
18 | COC(=O)C/C=C\[C@@H](C)[C@@H](/C=N\O[C@@H](C)CN1CCCCc2nc(C)c(C)cc21)NS(=O)(=O)c1ccc(C)cc1 | -9.76% [at 11.4 µM] | –
19 | O=C(N/C(=C\c1cccnc1)C(=O)N1CCOCC1)c1cccc(Br)c1 | -4.28% | –
20 | C#CCN(C)CCCOc1ccc(Cl)cc1Cl | – | 5.01 µM (active) and 2.51 µM (active)
21 | O=C(NNC(=O)c1ccccc1)C(=O)N1CCCCC1 | 14.9% | –
22 | Cc1ccc(-n2c3c(c(=O)[nH]c2=O)C(NS(=O)(=O)c2ccc(C)cc2)(C(F)(F)F)C(=O)N3)cc1 (stereo unspecified) | -17.4% | –

Row | Compound | activity, negative = inhibition | AC50
23 | CS(=O)(=O)N1CCC2(CCN(C(c3ccccc3)c3ccccc3)CC2)CC1 | – | inactive
24 | Cc1ccc(OCCOCCn2ccnc2)c(Br)c1 | – | 0.0158 µM (active)
25 | COC(=O)c1scc(C)c1NC(=O)Cc1ccccc1 | – | 15.8 µM (active)
26 | O=C(CSc1ccc(Cl)cc1)Nc1cccc(NC(=O)c2ccco2)c1 | – | 2.51 µM (active)
27 | CCCCCOc1ccc(C(=O)NCC2(c3ccccc3)CCOCC2)cc1 | – | 7.94 µM (active)
28 | CCCCC1(C)Nc2ccccc2-c2nc3ccccc3n21 (stereo unspecified) | – | 0.708 µM (active)
29 | O=C(O)c1nnsc1-c1csnn1 | -19.5% [at 11.4 µM] | –
30 | COc1ccccc1CN1CC2(CCN(C(=O)c3ccncc3)CC2)C1 | -42.2% | –
31 | CC(C)(C)NC(=S)Nc1ccc(Nc2ccccc2)cc1 | – | 4.47 µM (active)
32 | CC(C)(Oc1ccc([C@@H]2CC2(Cl)Cl)cc1)C(=O)O | – | inactive
33 | CC(=O)Nc1cccc(C(=O)OCc2ccc(C(=O)Oc3ccc(Cl)cc3)cc2)c1 | – | 4.47 µM (active)
34 | C=CCOc1c(Br)cc(CNc2ccc(NC(=O)C(C)C)c(OC)c2)cc1OC | – | 3.55 µM (active)
35 | CN1CCCN(C)C1c1cc([N+](=O)[O-])ccc1O | -15% [at 11.4 µM] | –
36 | Cc1cc(C)nc(Nc2n[nH]c(COc3cccc4ccccc34)n2)n1 | -11.4% | –
37 | COCCn1c(=O)c(-c2ccc(F)cc2)nc2cncnc21 | -31.8% | –
38 | COC(=O)C/C=C\[C@@H](C)[C@@H](/C=N\OC[C@@H](O)[C@H]1O[C@H]2OC(C)(C)O[C@H]2[C@@H]1O)NS(=O)(=O)c1ccc(C)cc1 | -25.2% [at 11.4 µM] | –
39 | CN1CCN(c2nc(-c3ccccc3)cc(C(F)(F)F)n2)CC1 | – | 8.91 µM (active)
40 | CC(=O)CC(=O)[C@@]1(O)CC[C@@H]2[C@@H]3C=C(C)C4=CC(=O)CC[C@@H]4[C@H]3CC[C@]21C | – | 5.01 µM (active)
41 | Fc1ccc(CN(C2=NCCN2)c2c(Cl)cccc2Cl)cc1 | -36.9% | –
42 | O=C(Nc1cccnc1Cl)C1c2ccccc2Oc2ccccc21 | – | 0.794 µM (active)
43 | O=S(=O)(c1ccc(Cl)cc1)c1cnc(-c2cccnc2)nc1-c1ccccc1 | – | 2.82 µM (active)
44 | COC(=O)CN(c1ccccn1)S(=O)(=O)c1ccccc1 | – | inactive

Row | Compound | activity, negative = inhibition | AC50
45 | C[C@@H](COc1ccccc1)N(CCCl)Cc1ccccc1 | – | 2 µM (active)
46 | COC(=O)[C@@H]1C[C@H]1[C@@H](NC(=O)c1ccccc1)c1ccccc1 | – | 1.26 µM (active)
47 | Cc1csc(NC(=O)CCNS(=O)(=O)c2ccc3c(c2)c(=O)n(C)c(=O)n3C)n1 | 7.51% | –
48 | CN1CC[C@@]2(CCCN(C(=O)c3cc(C(F)(F)F)cc(C(F)(F)F)c3)C2)C1 | 12.7% | –
49 | COc1ccc(OC)c(NC(=O)[C@H]2CC=CC[C@H]2C(=O)O)c1 | -9.87% | –
50 | COc1ccc(NC(=O)N2CCCC3(CCN(C(=O)c4cc(C(F)(F)F)cc(C(F)(F)F)c4)CC3)C2)cc1 | -35.4% | –
51 | CCOc1ccc(-n2ccnc2SCC(=O)Nc2nnc(C)s2)cc1 | -17.5% | –
52 | O=c1cnc2cnc(N3CCOCC3)nc2n1C[C@H]1CCCO1 | 32.5% | –
53 | C[C@@H](CN1c2ccccc2Sc2ccccc21)N(C)C | – | inactive
54 | COc1ccc(-n2c(=O)c(-c3cccs3)nc3cncnc32)cc1 | – | 15.8 µM (active)
55 | Cc1noc(C)c1C(=O)N1CCC[C@@]2(CCN(C(=O)NC(C)C)C2)C1 | -26.5% | –
56 | CC(=O)NNc1nc2ccccc2s1 | -2.18% | –
57 | Cc1nc(SCC(=O)Nc2ccc(N3CCOCC3)cc2)nc(C)c1C | – | 25.1 µM (active)
58 | O=C(CCNS(=O)(=O)c1cccs1)N1CCCCCC1 | – | 3.16 µM (active)
59 | Cc1ccccc1-c1nc(N(C)C)c2ccccc2n1 | – | 20 µM (active)
60 | COc1ccc(CNc2ncncc2-c2ccccc2C(F)(F)F)c(OC)c1 | – | 1.58 µM (active)
61 | CSc1ccc(CNc2ccccc2)cc1 | – | 0.631 µM (active)
62 | Cc1ccc(-c2csc(N3CCC(NS(=O)(=O)c4ccc5c(c4)OCCO5)CC3)n2)cc1 | – | 3.16 µM (active)
63 | Cc1cc(=O)[nH]c(SCC(=O)Nc2nc3c(s2)CCCC3)n1 | – | 7.94 µM (active)
64 | O=C=Nc1ccc(Cc2ccc(N=C=O)cc2)cc1 (tested in a mixture with another compound) | -1.1% [at 11.4 µM] | –
65 | N=C(N)SCCN | -22.8% | –
66 | O=C1C2=CC[C@@H]3C(=O)N(c4ccc(F)cc4F)C(=O)[C@H]3[C@H]2[C@H](O)[C@H]2O[C@H]12 | -24% [at 11.4 µM] | –
